Screens as filed in PubChem BioAssay.
In the library only some 9.5% were active in any assay of this set; here they are far more common.
SARS PLP yeast: blocks SARS-CoV papain-like protease in a yeast assay; AID 485353; Potency, µM (highest dose often 32.9 µM), without a hit: at the highest dose activity, positive = growth rescue, hits mostly activators; 0.19% of 330,000 active; S. cerevisiae expressing SARS-CoV PLpro, growth rescue; note: 0% is about no effect; nearly all actives have a fitted effect of over 55% in size
Pf growth 96h: inhibits malaria parasite growth, 96 h. Potency, µM (series often up to 28.7 µM), without a hit: at the highest dose activity change, negative = inhibition, usual class: inhibitors. AID 504834. 6.9% of 320,000 active. P. falciparum luciferase reporter growth, 96 h; active = well fitted inhibition curve with a large enough effect; inconclusive = small, poorly fitted or top-dose-only effect, or another doubt; inactive = no such curve, though single readings can be large or run the other way; note: % is set by controls: 0 for no effect and ±100 for the full control effect
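Compounds incubated with erythrocytes infected by luciferase-expressing P. falciparum (2% hematocrit, 0.05% parasitemia final) for 96 hours, 37 C in 5% CO2. Growth inhibition scored as decreased luciferase luminescence.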
RE007 growth inh: less growth of the S. pombe RE007 Vpr strain | S. pombe RE007 Vpr strain, BacTiter-Glo ATP luminescence, 24 h | Potency, µM (titrated, usually from 92.2 µM), for inactives: at the top dose activity change, negative = less growth, actives largely listed as inhibitors | 0.21% of 360,000 active | AID 651644; active = well fitted falling curve with a large enough effect; inconclusive = small, poorly fitted or top-dose-only effect; inactive = no such curve, though single readings can be large or run the other way; note: % is set by controls: 0 for no effect and ±100 for the full control effect; nearly all actives have a fitted effect of over 50% in size
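Fission yeast strain RE007, carrying one chromosomally integrated HIV-1 vpr copy, was seeded at OD 0.01 in PMG+AL medium with 23 nL pinned compound. After 24 h at 30 °C and 99% humidity, viability was read by BacTiter-Glo luminescence.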
NS1 function inh: inhibitors of influenza NS1 protein function | Potency, µM (highest dose often 46.1 µM), for inactives: at the highest dose activity, positive = more growth | 0.4% of 270,000 active; note: actives are rising curves; nearly all actives have a fitted effect of over 50% in size
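In this qHTS, NS1 from influenza A is expressed in budding yeast, where it slows growth. Cells are switched from glucose to 2% galactose medium (pH 6.0, -URA), treated with compound, and growth recovery is read at OD600.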
Pf growth 48h: inhibits P. falciparum growth in the first generation, 48 h; 5.9% of 310,000 active; AID 504832; Potency, µM (doses to about 28.7 µM), for inactives: at the highest dose activity change, negative = inhibition, usual class: inhibitors; P. falciparum luciferase growth in erythrocytes, 48 h; active = well fitted inhibition curve with a large enough effect; inconclusive = small, poorly fitted or top-dose-only effect, or another doubt; inactive = no such curve, though single readings can be large or run the other way; note: % is set by controls: 0 for no effect and ±100 for the full control effect
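Parasite viability was followed by luminescence of a genomically integrated firefly luciferase. Cultures held 0.1% parasitemia at 2% hematocrit (final), incubated under 5% CO2 at 37 C.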
Starred values were filed as active, the others as inactive; [ ] = dose if it differs, or a comment. Unless noted, calls come from the whole dose curve. Potency is the fitted concentration of half-maximal effect.

How did CN1C(=O)c2ccccc2NC(=O)C1Cc1ccccc1 (configuration not stated) do in these assays?
SARS PLP yeast: 0.4%; Pf growth 96h: 11.7µM*; RE007 growth inh: -1.0%; NS1 function inh: 1.7%; Pf growth 48h: 6.5%

How did C/C(=N/Nc1ccnc2cc(Cl)ccc12)c1ccc(N)cc1 do in these assays?
SARS PLP yeast: -5.0%; Pf growth 96h: 0.465µM*; RE007 growth inh: 3.0%; Pf growth 48h: 0.828µM*

Results for COc1ccc(C(CNC(=O)c2cccc(S(=O)(=O)Nc3cccc(C)c3)c2)N2CCOCC2)cc1 (configuration not stated) ?
SARS PLP yeast: 0.4%; Pf growth 96h: inconclusive; RE007 growth inh: -16.4%; Pf growth 48h: inconclusive

What do the screens show for `O=C(NC(=S)Nc1cccc([N+](=O)[O-])c1)c1ccco1`?
SARS PLP yeast: 16.8%; Pf growth 96h: 8.28µM*; RE007 growth inh: -4.2%; NS1 function inh: 12.9%; Pf growth 48h: 56.2%

How did O=C(O)/C=C\c1cn(-c2ccccc2)nc1-c1cc2ccccc2o1 do in these assays?
SARS PLP yeast: -3.4%; Pf growth 96h: 1.6%; RE007 growth inh: 8.2%; NS1 function inh: -4.7%; Pf growth 48h: inconclusive

Results for N#CC1(NC(=O)CSc2nnc(C3CC3)n2C2CC2)CCCCC1 ?
SARS PLP yeast: 3.0%; Pf growth 96h: -17.8%; RE007 growth inh: -5.0%; Pf growth 48h: -20.4%

What do the screens show for `CNCCCC1Sc2ccccc2Oc2ccccc21` (configuration not stated)?
SARS PLP yeast: 1.7%; Pf growth 96h: 9.28µM*; RE007 growth inh: -7.3%; NS1 function inh: -2.2%; Pf growth 48h: inconclusive

How did CCOc1ccc(NS(=O)(=O)c2ccc(C(=O)NCC3(N4CCCCC4)CCCCC3)cc2)cc1 do in these assays?
SARS PLP yeast: -7.6%; Pf growth 96h: inconclusive; RE007 growth inh: -12.6%; NS1 function inh: 3.1%; Pf growth 48h: inconclusive

Results for Cc1c(C(C)NC(=O)c2cc(COc3cccc4cnccc34)on2)cnn1C (configuration not stated) ?
SARS PLP yeast: -3.6%; Pf growth 96h: 8.28µM*; RE007 growth inh: -23.6%; NS1 function inh: -1.3%; Pf growth 48h: 2.1%

How did COc1cccc(NC(=O)c2cc(Cl)nnc2Cl)c1 do in these assays?
SARS PLP yeast: -0.9%; Pf growth 96h: inconclusive; RE007 growth inh: 56.3%; Pf growth 48h: 3.7µM*

How did COc1cc(SC)ccc1C(=O)NCCOc1ccc(Cl)cc1 do in these assays?
SARS PLP yeast: -66.9%; Pf growth 96h: 0.4%; RE007 growth inh: -1.8%; NS1 function inh: -40.1%; Pf growth 48h: inconclusive

Results for CCCOc1ccc2c(c1)C(=NN=C(N)N)c1cc(OCCC)ccc1-2 ?
SARS PLP yeast: -1.8%; Pf growth 96h: 4.6%; RE007 growth inh: 54.3%; NS1 function inh: 5.7%; Pf growth 48h: 0.657µM*

How did COc1cccc(C(C)(O)c2nc(-c3cccc4cccnc34)cs2)c1 (configuration not stated) do in these assays?
RE007 growth inh: -9.4%[18.4 µM]

Results for c1ccc2cc(-c3cc(-c4cc(-c5ccc6ccccc6c5)on4)no3)ccc2c1 ?
NS1 function inh: -2.6%

What do the screens show for `Cc1cc(C)c2sc(N(CCCN(C)C)C(=O)c3ccc(S(=O)(=O)N4CCCc5ccccc54)cc3)nc2c1`?
SARS PLP yeast: -2.5%; Pf growth 96h: inconclusive; RE007 growth inh: 4.7%; Pf growth 48h: 9.28µM*

How did CN(CC(=O)Nc1ccccc1Cl)C(=O)COC(=O)c1cnccn1 do in these assays?
SARS PLP yeast: -5.2%; Pf growth 96h: 0.0%; RE007 growth inh: 4.9%; NS1 function inh: 6.1%; Pf growth 48h: 32.7%

What do the screens show for `CCCCn1c(-c2ccc(OC)cc2)nc2c(=O)n(C)c(=O)[nH]c21`?
SARS PLP yeast: 0.6%; Pf growth 96h: 1.65µM*; RE007 growth inh: 1.3%; NS1 function inh: 3.4%; Pf growth 48h: -11.9%[0.00184 µM]

How did O=C(N/N=C/c1cn[nH]c1-c1ccccc1)c1ccco1 do in these assays?
SARS PLP yeast: -0.6%; Pf growth 96h: -12.2%; RE007 growth inh: 35.9%; NS1 function inh: 1.3%; Pf growth 48h: -6.8%

What do the screens show for `Cc1ccc(S(=O)(=O)NC(=O)NCc2ccc(F)cc2)cc1`?
SARS PLP yeast: 0.1%; Pf growth 96h: 4.15µM*; RE007 growth inh: -22.6%; NS1 function inh: 9.0%; Pf growth 48h: 4.9%

Results for CCc1nc2c(OCc3ccc(C(F)(F)F)cc3)cccn2c1N(C=O)Cc1ccc(OC)cc1 ?
RE007 growth inh: -7.7%

How did CC1CC(C)CN(C(=O)c2ccc3c(c2)OCCO3)C1 (configuration not stated) do in these assays?
SARS PLP yeast: 0.3%; Pf growth 96h: 4.65µM*; RE007 growth inh: 12.0%; Pf growth 48h: 2.94µM*

How did O=Nc1ccc(NOC(=O)c2ccccc2)cc1 do in these assays?
SARS PLP yeast: 28.5%; Pf growth 96h: 6.1%; RE007 growth inh: 10µM*; NS1 function inh: -19.7%; Pf growth 48h: 62.2%

Results for CCCCONc1ncnc2nonc12 ?
SARS PLP yeast: 0.6%; Pf growth 96h: 70.5%; RE007 growth inh: 15.1%; NS1 function inh: 6.8%; Pf growth 48h: 22.2%

What do the screens show for `Cc1cc(NC(=O)CSc2nnnn2-c2ccccc2C)no1`?
SARS PLP yeast: -1.3%; Pf growth 96h: inconclusive; RE007 growth inh: 0.7%; NS1 function inh: 0.5%; Pf growth 48h: inconclusive

How did O=S(OCCN1CCOCC1)C(c1ccccc1)c1ccccc1 (configuration not stated) do in these assays?
RE007 growth inh: -0.4%

What do the screens show for `CCOc1ccc(NC(=O)Nc2cc(C(=O)O)ccc2N2CC3CC(C2)c2cccc(=O)n2C3)cc1` (configuration not stated)?
SARS PLP yeast: -3.0%; Pf growth 96h: inconclusive; RE007 growth inh: -5.1%; NS1 function inh: inconclusive; Pf growth 48h: -14.9%

What do the screens show for `Cc1ccc(NC(=O)CSc2nnc(Cc3cccn3C)n2-c2ccc(F)cc2)c(C)c1`?
SARS PLP yeast: 5.7%; Pf growth 96h: 9.28µM*; RE007 growth inh: -3.8%; NS1 function inh: -8.3%

What do the screens show for `CN1CCN(c2ccc([N+](=O)[O-])c(Sc3ccccn3)c2)CC1`?
SARS PLP yeast: 0.7%; Pf growth 96h: 0.294µM*; RE007 growth inh: -6.0%; NS1 function inh: 0.8%; Pf growth 48h: inconclusive

What do the screens show for `Cc1c(CC(=O)N2C[C@H]3C[C@@H](C2)c2cccc(=O)n2C3)c(=O)oc2c(C)c(O)ccc12`?
SARS PLP yeast: 0.8%; Pf growth 96h: 2.9%; RE007 growth inh: -2.4%; NS1 function inh: -7.2%; Pf growth 48h: -7.6%
